CYP2C19 activ – increases human CYP2C19 enzyme activity. P33261. recombinant CYP2C19, luciferin-H EGE luminescence; hits give high values; 0 = fully inhibited enzyme, 1 = untreated enzyme. activation factor at 5 µM. 96,000 tested, under 10 active;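 active = activation factor of at least 2 at 5 µM in the primary screen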;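 note: 0 = wells with 2.5 mM tranylcypromine and 1 = vehicle-only wells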
CYP2C9 inh – human CYP2C9 inhibition; P11712; 96,000 tested, 20% active; inhibition, % at 5 µM; CYP2C9 Supersomes, luciferin-H conversion, luminescence;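 active = blocking of liver enzyme CYP2C9 beyond about 50% at 5 µM, limit read from the data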
CYP2C19 inhib – human CYP2C19 inhibition; inhibition, % at 5 µM; AID 778; 96,000 tested, 21% active; P33261; CYP2C19 Supersomes, luciferin-H EGE luminescence, 30 min;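 active = CYP2C19 inhibition above a set limit at 5 µM in the primary screen, cut at about 50% in these data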;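 note: plate controls were negative control wells for no effect and 2.5 mM tranylcypromine positive control for full effect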
CYP2C9 activ – CYP2C9 (human) activation | 96,000 tested, 1.4% active | activation factor at 5 µM | P11712 | recombinant CYP2C9, luciferin-H conversion, luminescence; hits give high values; factor 1 = untreated enzyme, 0 = blocked;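 active = activation factor of 2 or more for CYP2C9 at a 5 µM dose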;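 note: 0 = sulfaphenazole-blocked wells and 1 = vehicle-only wells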
* hit, by the source's call. Hits are enriched below; roughly 31% of the tested compounds scored in any of these assays.

SMILES	CYP2C19 activ	CYP2C9 inh	CYP2C19 inhib	CYP2C9 activ
CC1CCN(c2ccc(NC(=O)c3cccnc3)cc2)CC1	0.6	72*	35	0.3
Fc1ccccc1N1CCN(c2nc3ccccc3n3nnnc23)CC1	0.7	13	25	0.9
Cc1ccc(N(CC(=O)NCc2ccc3c(c2)OCO3)S(=O)(=O)c2c(C)noc2C)cc1	0	57*	98*	0.4
O=C(CCS(=O)(=O)c1cccc2nonc12)N1CCOCC1	1	-9	4	1.1
COc1cccc(/C(O)=C2/C(=O)C(=O)N(Cc3ccco3)C2c2ccncc2)c1 (stereo not drawn)	0.7	9	26	0.9
Cc1cccc(C)c1NS(=O)(=O)c1ccc(F)cc1	0	75*	99*	0.3
Cc1cc(NC(=O)CN2CCN(c3ccc(O)cc3)CC2)no1	1	-3	-1	1
Cc1cccc(NC(=O)C2(c3ccc([N+](=O)[O-])cc3)CCCC2)c1	0.2	39	78*	0.6
O=C(CSc1nnc(-c2ccccc2Br)o1)N1CCc2ccccc2C1	0.7	-12	32	1.1
Cc1cc(C)nc(SCc2nnc(SCC(=O)Nc3cc(C(F)(F)F)ccc3Cl)o2)n1	0.2	-105	80*	2*
CCOc1ccc(CN=C(N)N=C(N)N)cc1Cl	1	-1	3	1
CCOC(=O)C1=C(C)N=C2c3ccccc3C(=O)C2C1c1ccc(Cl)cc1 (stereo not drawn)	1	25	2	0.7
c1cncc(-c2nnc3sc(C4CCCCC4)nn23)c1	0.1	34	94*	0.7
CC(=O)Nc1ccc(S(=O)(=O)N2CCN(Cc3ccncc3)CC2)cc1	0.1	54*	95*	0.5
Cc1ccc(NC(=O)C2CCCN(S(=O)(=O)c3ccc4c(c3)oc(=O)n4C)C2)nc1 (stereo not drawn)	0.5	23	48	0.8
CC(=O)NCCc1nc2ccccc2n1Cc1ccc(C)cc1	0.3	42	69*	0.6
COc1ccccc1-c1cc(-c2ccc(C)cc2)nc(SCc2nnc(-c3ccccc3)o2)c1C#N	0.9	69*	14	0.3
Cc1cc(NCCN2CCOCC2)n2ncc(-c3ccccc3)c2n1	0.7	25	28	0.7
COC(=O)c1oc2ccccc2c1-n1cccc1	0.9	21	14	0.8
CCc1ccc(C(=O)COC(=O)c2cccs2)cc1	0.6	15	41	0.8
Cc1ccc(S(=O)(=O)n2ccc(-c3cccc(OCc4c(F)cccc4Cl)c3)n2)cc1	0.8	68*	20	0.3
CCOC(=O)c1sc(NC(=O)c2cc3c(C)nn(-c4ccccc4)c3s2)nc1C	1	4	-4	1
CCOC(=O)c1sc(NC(=O)C2C3C=CC(C3)C2C(=O)O)nc1C (stereo not drawn)	1	44	5	0.6
CCOC(=O)C1=C(C)Nc2nc(SCc3cccnc3)nn2C1c1ccc(OC)cc1 (stereo not drawn)	0.7	66*	26	0.3
CCOc1ccc(NC(=O)c2cccc3c2C(=O)N(Cc2cccnc2)C3)cc1	0.8	77*	20	0.2
SMILES	CYP2C19 activ	CYP2C9 inh	CYP2C19 inhib	CYP2C9 activ
O=C(Cc1ccc(-c2ccccc2)cc1)NCCN1CCOCC1	0.3	42	72*	0.6
O=C(NCCSCc1c(F)cccc1Cl)c1ccco1	0.2	75*	80*	0.3
CCOC(=O)C1=C(c2ccccc2)NC(=S)NC1C (stereo not drawn)	0.5	8	52*	0.9
CCCOC(=O)c1ccc(OCC(O)CN2CCN(C(=O)c3ccccc3)CC2)cc1 (stereo not drawn)	0.9	64*	11	0.4
COc1cc(Cl)c(S(=O)(=O)N2CC(C)OC(C)C2)cc1Cl (stereo not drawn)	0.2	-71	84*	1.7
CCOCCCNC(=O)C1c2ccccc2C(=O)N2CCc3ccccc3C12 (stereo not drawn)	1.1	15	-5	0.9
COc1ccc(S(=O)(=O)N2CCC(C(=O)NCc3ccco3)CC2)cc1	1.1	-82	-8	1.8
COc1ccc(C(=O)COc2nc(C)cc(C)c2C#N)cc1	0.6	15	44	0.8
O=C1NC(=S)N/C1=C\c1cccc([N+](=O)[O-])c1	0.9	4	11	1
Cc1cc(C)nc(SCCCn2c(=O)[nH]c3ccccc32)n1	0	-39	97*	1.4
CCOc1ccc(S(=O)(=O)Nc2ccc(S(=O)(=O)N3CCCCC3)cc2)cc1	0.5	86*	53*	0.1
Cc1ccccc1NC(=O)c1cc(S(=O)(=O)c2ccccc2)ccc1Cl	0.9	1	6	1
CCn1cc(C(=O)NC2CCCCCC2)c2cc(OC)c(OC)cc2c1=O	1	6	4	0.9

Assay outcomes as filed in PubChem.
